Assay [1] in a line: A549 cell viability effects, profiling panel, calcein-AM fluorescence, 48 h, basal (AID 1162). Also: test concentration not given here. The following applies: higher = more signal.
A short description of assay [2]: adipocyte viability effects, profiling panel, cell-based, 3T3-L1 adipocytes, calcein-AM fluorescence, 48 h, basal (AID 1163). Also: test concentration not given here. The following applies: 3T3-L1 adipocytes viability, higher = more signal.
A short description of assay [3]: HepG2 cell viability effects, profiling panel, calcein-AM fluorescence, 48 h, basal (AID 1164). Also: test concentration not given here. The conditions noted are these: higher = more signal.
The nature of assay [4]: MM1S cell viability effects, profiling panel, calcein-AM fluorescence, 48 h, basal (AID 1165).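 Also: viability of MM1S multiple myeloma cells under basal unstimulated conditions; test concentration not given here.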 The conditions noted are these: higher = more signal.
A short description of assay [5]: basal RPMI8226 viability, no added stimulus, profiling panel, cell-based, calcein-AM fluorescence, 48 h, PK04 Diversity Set (AID 1166).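 Also: cells grown under basal conditions without added stimulus; test concentration not given here.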 The conditions noted are these: RPMI8226 myeloma viability, higher = more signal.
Assay [6] in a line: basal HepG2 mitochondrial membrane potential changes, profiling panel, cell-based, JC-1 fluorescence, 24 h, 100 nL compound (AID 1167). Also: test concentration not given here. The conditions noted are these: higher = more signal.
Assay [7] can be described thus: basal 3T3-L1 adipocyte mitochondrial potential changes, profiling panel, cell-based, JC-1 fluorescence, 3T3-L1 adipocytes, 24 h, 100 nL compound (AID 1168). Also: test concentration not given here. The following applies: JC-1 mitochondrial fluorescence, higher = more signal, called active from +8 up or from −8 down.
A short description of assay [8]: basal RPMI8226 mitochondrial membrane potential changes, profiling panel, cell-based, JC-1 fluorescence, 24 h, 100 nL compound (AID 1169). Also: test concentration not given here. The following applies: RPMI8226 myeloma, JC-1 mitochondrial potential fluorescence, higher = more signal.
Assay [9] is described as follows: basal MM1S mitochondrial membrane potential changes, profiling panel, cell-based, JC-1 fluorescence, 24 h, 100 nL compound (AID 1170). Also: test concentration not given here. The conditions noted are these: higher = more signal.
Assay [10] in a line: A549 lung cancer cell viability effects, profiling panel, resazurin fluorescence, 24 h, PK04 Diversity Set (AID 1171). Also: test concentration not given here. The following applies: higher = more signal, called active from +8 up or from −8 down. A general note: Resazurin is reduced to fluorescent resorufin, in cell work by metabolically active cells.
Assay [11] can be described thus: HepG2 liver cancer cell viability effects, profiling panel, resazurin fluorescence, 24 h, PK04 Diversity Set (AID 1172). Also: test concentration not given here. The conditions noted are these: higher = more signal.
The nature of assay [12]: basal S. cerevisiae growth modulation, no modifier, primary screen, OD600, strain BY4716, 24 h, basal condition (AID 1173). The conditions noted are these: OD600, 24 h, higher = more signal, called active from +8 up or from −8 down.
Assay [13] can be described thus: MM1S myeloma cell viability, profiling panel, resazurin fluorescence, basal, 24 h, PK04 Diversity Set (AID 1174).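 Also: MM1S multiple myeloma cell line; test concentration not given here.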 The conditions noted are these: higher = more signal, called active from +8 up or from −8 down.
Assay [14] has as its target Dihydroorotate dehydrogenase (quinone), mitochondrial (Plasmodium falciparum (isolate 3D7)) (UniProt Q08210). The assay is described as follows: PfDHODH enzyme inhibitors, primary screen, biochemical, C-terminal His tag, absorbance 600 nm (AID 1175).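 Also: recombinant parasite enzyme with a five histidine tag at its C terminus; test concentration not given here.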 The conditions noted are these: DCIP absorbance 600 nm, higher = more signal, called active from +8 up or from −8 down.
Assay [15] is described as follows: P. aeruginosa biofilm formation inhibitors, primary screen, strain PAO1, LB-PBS medium, absorbance 600 nm (AID 1176). Also: test concentration not given here. The following applies: P. aeruginosa PAO1 growth/biofilm, A600, 12 h; higher = more signal.
Assay [16] in a line: S. cerevisiae RM11-1a growth modifiers, primary screen, strain RM11-1a, OD600, basal, 24 h (AID 1177).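 Also: cultures grown under basal conditions with no added stressor; test concentration not given here.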 The following applies: OD600, 24 h, higher = more signal, called active from +8 up or from −8 down.
The nature of assay [17]: E. coli acrAB mutant growth effects, primary screen, E. coli filamentation inducers, strain DRC39, OD650, 24 h (AID 1178).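 Also: growth measured as culture turbidity by optical density at 650 nm; test concentration not given here.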 The following applies: higher = more signal, called active from +8 up or from −8 down.
Assay [18] is described as follows: E. coli acrAB mutant growth effects, primary screen, E. coli filamentation inducers, strain DRC39, OD650, 48 h (AID 1179).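 Also: screen aims at cell division blockers that make cells filament.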 The following applies: E. coli DRC39 delta-acrAB growth, higher = more signal, called active from +8 up or from −8 down.
A short description of assay [19]: RPMI8226 myeloma cell viability, profiling panel, resazurin fluorescence, basal, 24 h, PK04 Diversity Set (AID 1180).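 Also: RPMI8826 multiple myeloma cell line at 5000 cells per well; test concentration not given here.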 The following applies: higher = more signal.
The target in assay [20] is E3 ubiquitin-protein ligase XIAP (Homo sapiens) (UniProt P98170). The assay is described as follows: XIAP binders, primary screen, biophysical, small-molecule microarray, fluorescence 635 nm (AID 1181).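 Also: score merges 667 nm emission and signal to noise over triplicate slides.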 The following applies: small-molecule microarray binding, higher = more signal.

Several values for one entry are separate records, joined by “and”; a condition that tells them apart may be missing. Equal entries are not always repeated. Activity calls are given as the source filed them. Unless noted, no rule for the calls is given here.

Chain of Dihydroorotate dehydrogenase (quinone), mitochondrial (Plasmodium falciparum (isolate 3D7)) (Q08210 whole entry, looked up): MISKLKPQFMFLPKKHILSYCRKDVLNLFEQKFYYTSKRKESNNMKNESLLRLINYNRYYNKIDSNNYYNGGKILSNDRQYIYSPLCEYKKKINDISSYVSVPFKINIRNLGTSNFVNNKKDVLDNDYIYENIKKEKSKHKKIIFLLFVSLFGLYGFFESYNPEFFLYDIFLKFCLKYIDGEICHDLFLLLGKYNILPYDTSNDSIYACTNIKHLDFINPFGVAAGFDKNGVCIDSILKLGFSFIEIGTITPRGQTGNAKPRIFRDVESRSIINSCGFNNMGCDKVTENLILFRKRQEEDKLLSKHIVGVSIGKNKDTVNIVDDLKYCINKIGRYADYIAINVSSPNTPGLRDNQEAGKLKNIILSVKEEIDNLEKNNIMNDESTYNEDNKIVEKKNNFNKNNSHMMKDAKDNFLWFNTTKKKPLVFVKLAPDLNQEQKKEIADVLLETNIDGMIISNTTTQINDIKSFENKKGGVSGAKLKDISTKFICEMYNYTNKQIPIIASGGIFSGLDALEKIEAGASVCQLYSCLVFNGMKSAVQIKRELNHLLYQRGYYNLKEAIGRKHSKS
Chain of E3 ubiquitin-protein ligase XIAP (Homo sapiens) (P98170 whole entry, looked up): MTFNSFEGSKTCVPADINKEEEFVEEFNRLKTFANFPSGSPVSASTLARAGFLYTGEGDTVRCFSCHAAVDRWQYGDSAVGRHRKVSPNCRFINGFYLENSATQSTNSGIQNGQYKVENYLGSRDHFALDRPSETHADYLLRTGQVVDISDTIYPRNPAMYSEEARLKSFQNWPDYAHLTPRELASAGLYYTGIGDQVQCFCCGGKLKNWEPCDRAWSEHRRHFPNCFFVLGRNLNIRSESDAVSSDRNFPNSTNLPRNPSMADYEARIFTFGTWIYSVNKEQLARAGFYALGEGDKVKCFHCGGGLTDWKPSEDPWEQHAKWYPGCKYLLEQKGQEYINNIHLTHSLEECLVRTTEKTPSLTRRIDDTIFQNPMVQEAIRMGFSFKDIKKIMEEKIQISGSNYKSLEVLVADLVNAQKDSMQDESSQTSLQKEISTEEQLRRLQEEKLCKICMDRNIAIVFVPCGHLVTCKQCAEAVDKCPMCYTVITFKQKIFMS

Turning to `C=CCN(C(=O)C(c1cccs1)N(CCOCCO)C(=O)/C=C\C(=O)O)C(C)(C)C` (stereo not given), the z-score is 1.01 and 1.61 in assay [1]; -0.515 and -0.161 in assay [2]; 1.25 and 0.41 in assay [3]; 1.62 and 0.903 in assay [4]; 0.116 and 0.954 in [5]; 1.07 and 0.991 in assay [6]. Further, the z-score in assay [7] is 1.16 (inactive) and 0.0544 (inactive); in [8] it was 0.28 and -0.0177; in assay [9], 0.987 and 0.588; in assay [10], 0.111 (inactive) and -0.422 (inactive); in [11], -0.403 and -0.304; in assay [12], -0.655 (inactive) and -0.25 (inactive). Besides, the z-score was -0.102 (inactive) and 0.0032 (inactive) in [13]; -0.497 (inactive) in [15]; 0.432 (inactive) and 0.467 (inactive) in [16]; 1.15 (inactive) and 1.46 (inactive) in assay [17]; 1.61 (inactive) and 1.68 (inactive) in [18]; -0.0043 and -0.146 in assay [19]. The composite z-score in assay [14] is -2.84 (inactive) and -0.333 (inactive); in assay [20] it was 0.0428 and 0.704.

Turning to `C[C@@H]1CC[C@@H](C(=O)O)N[C@H]1c1ccc(-c2ccco2)cc1`, the z-score is 1.11 in assay [1]; -0.396 in assay [2]; 0.229 in assay [3]; 0.617 in [4]; 0.404 in assay [5]; 1.49 in assay [6]. Moreover, the z-score in [7] was 0.309 (inactive); in assay [8] it was -0.636; in [9], 0.496; in assay [10], 0.115 (inactive); in assay [11] it was 0.443; in assay [12] it was -0.319 (inactive). The z-score was 0.603 (inactive) in [13]; -0.151 (inactive) in assay [15]; -0.0212 (inactive) in assay [16]; 0.127 (inactive) in assay [17]; -0.551 (inactive) in [18]; 0.285 in assay [19]. Further, the results for the composite z-score in assay [14] and in assay [20] were 0.268 (inactive) and 0.012, respectively.

In the case of `CO[C@H]1COC(=O)[C@H](C)NC(=O)CC=C[C@@H](C)[C@H](OC)COC(=O)CC=C[C@@H]1C`, the z-score is 1.51 in assay [1]; 0.459 in assay [2]; 0.235 in assay [3]; 0.0144 in assay [4]; 0.417 in assay [5]; 0.573 in [6]. The z-score in assay [7] was 0.156 (inactive); in assay [8], 0.56; in [9] it was 1.04; in assay [10], 0.74 (inactive); in [11] it was 0.322; in [12] it was 0.278 (inactive). Besides, the z-score in assay [13] was 0.845 (inactive); in [15], -0.519 (inactive); in assay [16], 1.18 (inactive); in [17], 0.901 (inactive); in [18], -0.959 (inactive); in assay [19] it was 0.636. Moreover, the values for the composite z-score in [14] and in assay [20] were 0.804 (inactive) and 0.234, respectively.

On to `C[N+](C)(C)CCCCCCNC(=O)[C@@H]1C[C@@H]2C(=O)N[C@@H](CCCC[N+](C)(C)C)C(=O)N2[C@@H]1c1ccc(O)cc1`, for which the z-score in [1] is 0.602 and 0.107; in assay [2] it was -0.266 and -0.25; in assay [3], 0.284 and -0.812; in [4], 0.814 and -0.514; in [5] it was -0.587 and 0.392; in [6] it was -0.367 and -1.19. For the same compound, the z-score in assay [7] was 0.608 (inactive) and 0.109 (inactive); in [8], -0.7 and 0.534; in assay [9], -0.778 and -0.749; in assay [10] it was 0.527 (inactive) and 0.818 (inactive); in [11], 0.104 and 0.822; in [12] it was 0.292 (inactive) and 0.384 (inactive). In addition, the z-score in assay [13] was 0.436 (inactive) and 0.422 (inactive); in assay [15], -0.462 (inactive) and 0.0499 (inactive); in assay [16] it was 1.06 (inactive) and 1.11 (inactive); in assay [17] it was 0.52 (inactive) and -0.04 (inactive); in assay [18], 0.801 (inactive) and -0.431 (inactive); in [19], 0.608 and -0.287. Moreover, the composite z-score in assay [14] is -0.792 (inactive) and -0.983 (inactive); in [20], -0.277 and -0.227.

As to `COC(=O)C1=C(C)N(Cc2ccccc2)C2=C(C(C)=O)C[C@@](O)(C(=O)OC)C(=O)N2[C@@H]1c1ccccc1`, the z-score in assay [1] was -0.112 and 0.965; in assay [2], 0.501 and 0.0527; in assay [3] it was -0.491 and 0.55; in [4] it was 1.11 and 0.699; in assay [5], -0.0117 and 1; in assay [6] it was 0.931 and 0.372. For the same compound, the z-score was 0.227 (inactive) and -0.00623 (inactive) in [7]; 0.689 and -0.71 in assay [8]; -0.16 and -0.174 in assay [9]; 1.25 (inactive) and 1.03 (inactive) in assay [10]; 0.5 and 0.54 in assay [11]; -1.89 (inactive) and -2.55 (inactive) in assay [12]. The z-score was -1.51 (inactive) and 0.956 (inactive) in [13]; 0.781 (inactive) in [15]; -1.29 (inactive) and -2.02 (inactive) in assay [16]; -0.0507 (inactive) and 0.915 (inactive) in assay [17]; 0.0063 (inactive) and -1.49 (inactive) in assay [18]; 1.28 and 0.192 in [19]. For the same compound, the composite z-score in assay [14] was -0.557 (inactive) and -0.986 (inactive); in assay [20] it was 0.215 and -0.005.

For the compound `CCN1C(=O)[C@H]2[C@H]3[C@H](O)[C@H](O)CC(=NNC(=O)OCc4ccc(OC)cc4)[C@H]3CC[C@H]2C1=O`, the z-score was 0.173 in assay [1]; -0.402 in assay [2]; 1.33 in assay [3]; 0.436 in assay [4]; -0.261 in [5]; 0.385 in assay [6]. Besides, the z-score in assay [7] was -0.596 (inactive); in [8] it was -0.236; in assay [9] it was -0.00926; in [10] it was -0.947 (inactive); in assay [11] it was -1.02; in [12] it was 0.199 (inactive). The z-score is -2.24 (inactive) in [13]; -0.273 (inactive) in assay [15]; 0.632 (inactive) in assay [16]; -0.0482 (inactive) in assay [17]; 0.559 (inactive) in assay [18]; -1.38 in [19]. The composite z-score in assay [14] was -0.223 (inactive); in assay [20], 0.0322.

For `CCC[C@@H]1C[C@@]1(CCC)[C@@H](NC(=O)c1ccc(-c2ccccc2)cc1)c1cccc(Cl)c1`, the z-score in assay [1] was -2.26 and 0.247; in assay [2], -0.882 and -0.867; in assay [3], -2.12 and 1.52; in [4], -2.16 and -0.143; in assay [5] it was -2.94 and -1.06; in assay [6], -0.93 and 2.74. For the same compound, the z-score is -0.723 (inactive) and 0.883 (inactive) in assay [7]; -0.256 and 0.137 in assay [8]; -0.647 and -1.16 in [9]; 2.06 (inactive) and 0.608 (inactive) in assay [10]; 0.791 and 0.395 in [11]; 0.0143 (inactive) and 1.49 (inactive) in assay [12]. Moreover, the z-score in [13] was -0.0393 (inactive) and -0.312 (inactive); in assay [15], 1 (inactive) and 0.343 (inactive); in [16] it was 0.38 (inactive) and 1.47 (inactive); in assay [17], -0.505 (inactive) and -0.336 (inactive); in [18], -0.61 (inactive) and -0.0929 (inactive); in assay [19] it was 0.889 and -0.275. Further, the composite z-score in [14] is -0.824 (inactive) and 0.499 (inactive); in assay [20], -0.0305 and 0.0623.
